# Results from the supplement of paper PMC11577813, “Eurasian spruce bark beetle detects lanierone using a highly expressed specialist odorant receptor, present in several functional sensillum types” (BMC Biology, 2024).
# ± gives the standard deviation of the averaged measurements.
# Test system: lanierone-responsive B-neuron OSN class (ItypOR36)
# Assay: net action potential response of lanierone B-neuron (blank-subtracted) (spikes/s (Hz)); higher = stronger excitation
# Settings: 10 µg on filter paper, neuron: B neuron (small spike amplitude)
# Description: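 Single sensillum recordings from antennal olfactory sensilla of live adult Ips typographus. Each compound was 10 µg in paraffin oil, delivered as a 0.5 s puff. Net response = spikes in the first 0.5 s of response minus the 0.5 s pre-stimulus count, doubled to give Hz, with blank response subtracted. Values are for the small-spike lanierone-responsive B-neuron (putatively expressing ItypOR36), recorded in sensilla co-housing the A-neuron class; N = 1-4, averaged.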
# [1] = co-localized A-neuron class: (4S)-cis-verbenol
# [2] = co-localized A-neuron class: (5S,7S)-trans-conophthorin
# [3] = co-localized A-neuron class: (+)-isopinocamphone
# [4] = co-localized A-neuron class: (+)-trans-4-thujanol
# [5] = co-localized A-neuron class: ipsdienol
# [6] = co-localized A-neuron class: myrcene
# [7] = co-localized A-neuron class: p-cymene
SMILES,net action potential response [1],net action potential response [2],net action potential response [3],net action potential response [4],net action potential response [5],net action potential response [6],net action potential response [7]
COc1ccc(C)cc1 [4-Methyl anisole],-1.33 ± 8.3,2 ± 3.5,2.67 ± 1.1,-2 ± 6.7,0.667 ± 10,-8,-2.67 ± 3.1
CCCCCC=O [Hexanal],0.667 ± 3.1,-0.667 ± 1.1,-1.33 ± 9,-3 ± 2.6,-3.33 ± 4.2,2,3.33 ± 4.6
C[C@]12CCC[C@](C)(OC1)O2 (racemic) [(±)-Frontalin],-1.33 ± 8.1,-2 ± 2,0 ± 7.2,0.5 ± 4.1,0 ± 4,0,-4 ± 4
C=C(C)[C@@H]1CC=C(C)CC1 [(-)-Limonene],-1.33 ± 5.8,-2.67 ± 3.1,-0.667 ± 2.3,2.5 ± 5.3,1.33 ± 4.6,-8,-1.33 ± 4.2
CCC/C=C\CO,2 ± 11,2 ± 5.3,-7.33 ± 4.6,2 ± 3.6,0.667 ± 3.1,6,2.67 ± 4.2
CCCCCC(O)CC (racemic) [(±)-3-Octanol],1.33 ± 7.6,-1 ± 3.5,-3.33 ± 4.2,-4 ± 8.6,-4.67 ± 4.2,-6,-3.33 ± 5.8
